Reference: PubChem BioAssay (Tox21)
Records with an inconclusive call do not appear. The source made the active and inactive calls. Calls come from the whole dose curve; as a rule, active = well fitted activation curve with a large enough effect in the repeat runs; inconclusive = weak or mixed curves; inactive = flat fitted curve, though single readings scatter.

Experiment: A CellTox Green Cytotoxicity Assay to monitor cytotoxicity in HEK293 cells - 32 hour (AID 1224881); note: nearly all actives have a fitted effect of over 40% in size
Settings: CellTox Green fluorescence; series mostly up to 76.8 µM; cytotoxicity increase: at the top concentration
How it was run: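 Tox21 screen in HEK293: membrane-impermeant cyanine dye fluoresces on binding dead-cell DNA; compound pinned 5 h post-seeding, plates held at 37 C, signal read repeatedly through 40 h.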
% is set by controls: 0 for no effect and ±100 for the full control effect.

SMILES | cytotoxicity increase
COc1cc(C(C)=O)ccc1OCCCN1CCC(c2noc3cc(F)ccc23)CC1 | 15% [at 35.3 µM] (inactive)
Nc1ccn([C@H]2CS[C@@H](CO)O2)c(=O)n1 | -0.53% (inactive)
CC(C)(C(=O)c1cccnc1)c1cccnc1 | -2.75% [at 35.3 µM] (inactive)
C[C@@H]1C[C@H]2[C@@H]3CCC4=CC(=O)C=C[C@]4(C)[C@@]3(F)[C@@H](O)C[C@]2(C)[C@@]1(O)C(=O)COP(=O)(O)O | -14% (inactive)
Cc1ccc(S(=O)(=O)NC(=O)NC2CCCCC2)cc1 | 0.994% [at 35.3 µM] (inactive)
COC(=O)Nc1nc2ccc(C(=O)C3CC3)cc2[nH]1 | -2.99% [at 35.3 µM] (inactive)
O=S(=O)(O)CO | -10% (inactive)
FC(F)(F)C(F)(F)C(F)(F)C(F)(F)CCI | -4.52% [at 35.3 µM] (inactive)
CCCCCCOC(=O)CCCCC | 8.8% (inactive)
O=C(O)CCC(=O)c1ccc(-c2ccccc2)cc1 | -10.4% [at 35.3 µM] (inactive)
CCC(CO)(CO)CO | 0.0235% (inactive)
C=CCOC(=O)COCCC(C)C | -15.9% (inactive)
CCOC(=O)C(C)O (stereo not drawn) | 0.503% (inactive)
CCCCCCCC/C=C/C(=O)O | 8.69% [at 35.3 µM] (inactive)
CCCCCCC(CO)CCCC (stereo not drawn) | -0.0944% (inactive)
Nc1nc(-c2ccc([N+](=O)[O-])cc2)cs1 | -9.27% (inactive)
COC(OC)OC | 5.68% (inactive)
O=c1[nH]c2cc(C(F)(F)F)c(N3CCOCC3)cc2n(CP(=O)(O)O)c1=O | -8.64% [at 35.3 µM] (inactive)
CCCCCCCCCCCCCCN(C)C | -32.2% [at 15.8 µM] (inactive)
CCCCCCCCCCCCCCCC(=O)OCC | 0.623% (inactive)
COc1ccc(CCN(C)CCCN2CCc3cc(OC)c(OC)cc3CC2=O)cc1OC | 9.6% [at 35.3 µM] (inactive)
CCCCC[C@H](O)/C=C/[C@H]1[C@H](O)CC(=O)[C@@H]1C/C=C\CCCC(=O)O | 2.97% [at 35.3 µM] (inactive)
CCCC(=O)OC(=O)CCC | 0.382% (inactive)
